Test [1] can be described thus: antimalarial activity against Dd2 strain (AID 2302;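 active means growth inhibition above 50% at the single 2 µM test dose, taken to imply half-maximal potency below 2 µM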;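 further: 0% = DMSO untreated growth and 100% = chloroquine plus artemisinin killed control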). The note with it: P. falciparum Dd2 in RBCs, LDH growth readout, 72 h; at 2 µM; hits give high values.
Test [2] is described as follows: HepG2 cytotoxicity, primary screen, cytotoxicity control for P. falciparum antimalarial project, cell-based, ATP luminescence (AID 2303;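 active means inhibition above 50%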;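 further: 0% = DMSO wells and 100% = digitonin-killed cells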). The note with it: HepG2 viability, 24-48 h, at 10 µM, hits give high values.
Test [3] concerns the target L-lactate dehydrogenase (Plasmodium falciparum (isolate CDC / Honduras)) (UniProt Q27743). As to the kind of experiment: PfLDH activity inhibition – cell lysate, 3D7 strain, counter-screen for P. falciparum growth inhibition project (AID 2304).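 Further: 0% = vehicle and 100% = reference inhibitor.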 The following applies: P. falciparum 3D7 crude extract, LDH APAD/NBT absorbance; at 2 µM; hits give high values. (In general: Counterscreens check selectivity or assay interference.)

The nature of test [4]: inhibition of 3D7 malaria parasite growth – strain 3D7 (AID 2306).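 Further: 0% = DMSO wells and 100% = chloroquine plus artemisinin control wells.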 The note with it: P. falciparum 3D7 erythrocytic growth, LDH absorbance, 72 h; at 2 µM; hits give high values.
Test [5] concerns the target Calcium-dependent protein kinase 1 (Plasmodium falciparum (isolate 3D7)) (UniProt P62344). As to the kind of experiment: PfCDPK1 kinase inhibitors, biochemical, TCAMS library (AID 1159585; cut-off not given, nearly all actives have IC50 up to about 0.98 µM;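 further: inhibitors leave more ATP so luminescence rises with inhibition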). The following applies: recombinant PfCDPK1, Kinase-Glo ATP depletion luminescence. For orientation: Kinase-Glo reads ATP consumption through a luciferase reaction.
In test [6] the target is Plasmodium falciparum protein kinase 6 (PK6, PF3D7_1337100) (UniProt Q8IDW1). As to the kind of experiment: PfPK6 kinase inhibitors, biochemical, TCAMS library (AID 1159586). The note with it: recombinant PfPK6, Kinase-Glo ATP depletion luminescence.
For test [7], the target named is Protein kinase 7 (PK7), Plasmodium falciparum 3D7 (PF3D7_0213400) (UniProt Q7YTF7). As to the kind of experiment: inhibition of Plasmodium PK7 catalytic activity – biochemical, TCAMS antimalarial set, Kinase-Glo luminescence (AID 1159587). The following applies: recombinant PfPK7, Kinase-Glo ATP depletion luminescence.
The target of test [8] is Calcium-dependent protein kinase 4 (Plasmodium falciparum (isolate 3D7)) (UniProt Q8IBS5). As to the kind of experiment: PfCDPK4 kinase inhibitors, biochemical, TCAMS library (AID 1159588; cut-off not given, nearly all actives have IC50 up to about 0.91 µM). The note with it: recombinant PfCDPK4, Kinase-Glo ATP depletion luminescence.

Values without a mark were called inactive. For some of these results: Measured potencies and affinities stand elsewhere. The source made the active and inactive calls. Unless noted, how the calls were made is not given here.

Sequence of Calcium-dependent protein kinase 4 (Plasmodium falciparum (isolate 3D7)) (Q8IBS5 whole entry, looked up): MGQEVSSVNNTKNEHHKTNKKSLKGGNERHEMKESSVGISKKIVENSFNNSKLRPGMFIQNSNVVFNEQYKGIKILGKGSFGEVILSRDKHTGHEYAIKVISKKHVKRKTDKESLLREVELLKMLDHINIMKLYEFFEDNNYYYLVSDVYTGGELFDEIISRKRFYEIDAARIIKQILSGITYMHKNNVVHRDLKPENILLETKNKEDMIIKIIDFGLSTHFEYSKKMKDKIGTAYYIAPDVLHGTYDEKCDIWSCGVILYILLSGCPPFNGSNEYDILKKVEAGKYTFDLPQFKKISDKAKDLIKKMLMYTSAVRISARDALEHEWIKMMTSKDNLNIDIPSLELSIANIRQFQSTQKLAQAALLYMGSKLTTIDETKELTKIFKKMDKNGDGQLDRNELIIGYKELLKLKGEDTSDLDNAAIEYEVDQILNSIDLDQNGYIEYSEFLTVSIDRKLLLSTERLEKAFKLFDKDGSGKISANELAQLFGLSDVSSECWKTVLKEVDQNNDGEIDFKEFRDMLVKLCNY
Sequence of L-lactate dehydrogenase (Plasmodium falciparum (isolate CDC / Honduras)) (Q27743 whole entry, looked up): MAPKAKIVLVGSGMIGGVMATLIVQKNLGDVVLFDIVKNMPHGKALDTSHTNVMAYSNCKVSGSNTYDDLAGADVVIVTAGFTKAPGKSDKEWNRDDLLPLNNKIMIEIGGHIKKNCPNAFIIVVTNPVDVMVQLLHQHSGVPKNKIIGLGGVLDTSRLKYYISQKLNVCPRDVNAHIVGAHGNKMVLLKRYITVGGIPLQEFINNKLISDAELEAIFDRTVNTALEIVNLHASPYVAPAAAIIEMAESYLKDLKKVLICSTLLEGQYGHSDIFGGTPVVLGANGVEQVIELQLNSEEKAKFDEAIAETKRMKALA
Sequence of Protein kinase 7 (PK7), Plasmodium falciparum 3D7 (PF3D7_0213400) (Q7YTF7 1-343): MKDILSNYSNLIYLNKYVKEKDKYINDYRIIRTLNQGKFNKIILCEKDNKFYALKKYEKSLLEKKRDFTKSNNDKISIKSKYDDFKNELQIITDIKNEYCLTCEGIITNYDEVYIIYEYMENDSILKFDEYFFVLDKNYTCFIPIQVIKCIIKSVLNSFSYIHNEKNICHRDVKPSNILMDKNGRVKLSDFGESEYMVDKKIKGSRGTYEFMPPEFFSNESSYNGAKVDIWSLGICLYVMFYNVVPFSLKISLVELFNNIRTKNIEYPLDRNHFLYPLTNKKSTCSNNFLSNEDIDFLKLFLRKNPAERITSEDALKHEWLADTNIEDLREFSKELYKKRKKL
Sequence of Calcium-dependent protein kinase 1 (Plasmodium falciparum (isolate 3D7)) (P62344 whole entry, looked up): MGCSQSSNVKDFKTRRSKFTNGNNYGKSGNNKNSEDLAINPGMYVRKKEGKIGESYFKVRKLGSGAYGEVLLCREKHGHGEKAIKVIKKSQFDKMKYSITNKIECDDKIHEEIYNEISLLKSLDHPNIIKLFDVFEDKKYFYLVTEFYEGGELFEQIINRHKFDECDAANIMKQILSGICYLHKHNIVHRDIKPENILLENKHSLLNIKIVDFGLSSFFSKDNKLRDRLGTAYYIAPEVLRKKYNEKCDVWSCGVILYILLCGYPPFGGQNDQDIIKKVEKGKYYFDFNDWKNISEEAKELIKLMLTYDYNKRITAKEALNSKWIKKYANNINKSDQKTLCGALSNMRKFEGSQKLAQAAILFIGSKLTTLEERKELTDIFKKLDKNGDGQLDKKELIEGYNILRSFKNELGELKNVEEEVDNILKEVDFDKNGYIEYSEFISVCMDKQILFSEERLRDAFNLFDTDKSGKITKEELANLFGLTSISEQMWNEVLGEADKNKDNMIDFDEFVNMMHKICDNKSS
Sequence of Plasmodium falciparum protein kinase 6 (PK6, PF3D7_1337100) (Q8IDW1 1-305): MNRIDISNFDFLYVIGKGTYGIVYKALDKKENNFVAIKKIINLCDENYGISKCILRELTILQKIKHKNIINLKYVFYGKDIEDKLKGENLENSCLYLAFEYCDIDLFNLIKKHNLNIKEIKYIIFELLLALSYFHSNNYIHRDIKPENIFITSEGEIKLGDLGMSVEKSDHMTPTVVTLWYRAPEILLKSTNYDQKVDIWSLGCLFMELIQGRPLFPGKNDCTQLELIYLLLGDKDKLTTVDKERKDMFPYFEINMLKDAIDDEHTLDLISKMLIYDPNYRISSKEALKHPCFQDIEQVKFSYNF

The inhibition is the change of the read-out against control, counted positive when it falls. Turning to `Cc1cc2nc(NC3=NC4(c5ccccn5)N=C(Nc5nc6cc(C)c(C)cc6[nH]5)NC4(c4ccccn4)N3)[nH]c2cc1C` (stereo not given), the growth inhibition in test [1] is 62% (active); in test [4], 87% (active). The inhibition in test [2] was 3%; in test [3], -2%. Besides, the outcome in test [5], in test [6], in test [7] and in test [8] was inactive.
As to `CS(=O)(=O)N(c1ccccc1)c1cc(C(=O)N[C@@H](Cc2ccccc2)[C@H](O)CNC2CC2)cc(N2CCCC2=O)c1`, the growth inhibition in test [1] was 98% (active); in test [4], 100% (active). Also, the results for the inhibition in test [2] and in test [3] were 1% and 4%, respectively. Also, the result in test [5], in test [6], in test [7] and in test [8] was inactive.
Take `COc1cc(CNC[C@@H](O)[C@H](Cc2ccccc2)NC(=O)c2cc(OC(C)C)cc(N3CCCS3(=O)=O)c2)cc(OC)c1`: the growth inhibition in test [1] is 72% (active); in test [4], 97% (active). Besides, the values for the inhibition in test [2] and in test [3] were -1% and 0%, respectively. The outcome in test [5], in test [6], in test [7] and in test [8] was inactive.
Turning to `COc1ccc(-c2cc(Nc3nc(-c4cccc(Cl)c4)nc4ccccc34)ccn2)cc1`, the results for the growth inhibition in test [1] and in test [4] were 17% and 100% (active), respectively. Besides, the results for the inhibition in test [2] and in test [3] were 3% and -2%, respectively. Besides, the outcome in test [5], in test [6], in test [7] and in test [8] was inactive.
For the compound `CN(C)c1ccc(-c2ccc(C(=O)NC3CCN(Cc4ccccc4F)CC3)s2)cc1`, the growth inhibition in test [1] was 19%; in test [4], 88% (active). The inhibition in test [2] is 30%; in test [3], -4%. The outcome in test [5], in test [6], in test [7] and in test [8] was inactive.
Regarding `Cn1cncc1C(=O)NC1CCN(c2ccnc(Nc3ccc(F)cc3)n2)C1` (stereo not given), the growth inhibition in test [1] was 83% (active); in test [4] it was 97% (active). Also, the results for the inhibition in test [2] and in test [3] were 2% and -7%, respectively. For the same compound, the outcome in test [5], in test [6], in test [7] and in test [8] was inactive.
Consider `COc1ccccc1C1CC(c2ccccc2)=NN1C(=O)c1ccco1` (stereo not given), for which the growth inhibition in test [1] was 95% (active); in test [4], 97% (active). Further, the results for the inhibition in test [2] and in test [3] were 12% and -2%, respectively. Further, the outcome in test [5], in test [6], in test [7] and in test [8] was inactive.
As to `CC(=O)Nc1ncc(C(=O)Nc2cccc(-c3cccc(-c4nc5ccccc5[nH]4)c3)c2)s1`, the growth inhibition was 38% in test [1] and 92% (active) in test [4]. For the same compound, the inhibition in test [2] is 16%; in test [3], 0%. In addition, the result in test [5], in test [6], in test [7] and in test [8] was inactive.
On to `Cc1sc2nc(CSc3ccccc3)nc(N3CCN(CC(=O)NC4CC4)CC3)c2c1C`, for which the growth inhibition in test [1] is 95% (active); in test [4], 96% (active). Moreover, the inhibition in test [2] is 2%; in test [3] it was 1%. The outcome in test [5], in test [6], in test [7] and in test [8] was inactive.
For `CCOC(=O)c1ccc(NC(=O)N[C@@H](Cc2ccccc2)C(=O)NC2CCN(Cc3ccc(OCCCN(C)C)cc3)C2)cc1` (stereo not given in full), the growth inhibition is 8% in test [1] and 91% (active) in test [4]. For the same compound, the inhibition is 5% in test [2] and 0% in test [3]. For the same compound, the result in test [5], in test [6], in test [7] and in test [8] was inactive.
`O=C(Nc1ccc(-c2ccc(-c3nc4ccc(C(F)(F)F)cc4[nH]3)cc2)cc1)Nc1ccc(F)c(F)c1F`: the growth inhibition is 100% (active) in test [1] and 99% (active) in test [4]. Also, the inhibition was 39% in test [2] and 3% in test [3]. The outcome in test [5], in test [6], in test [7] and in test [8] was inactive.
With `Cc1cccc(CNc2nc(C)cc(N[C@@H](Cc3ccccc3)C(=O)NCc3cccc(F)c3)n2)c1`, the results for the growth inhibition in test [1] and in test [4] were 82% (active) and 101% (active), respectively. Also, the inhibition in test [2] is 39%; in test [3], -2%. For the same compound, the result in test [5], in test [6], in test [7] and in test [8] was inactive.
For `COc1cc(OC)cc(-c2nn(-c3ccc([N+](=O)[O-])cc3Cl)c(=S)n2Cc2ccco2)c1`, the growth inhibition in test [1] is 100% (active); in test [4], 101% (active). The values for the inhibition in test [2] and in test [3] were 15% and 2%, respectively. Also, the outcome in test [5], in test [6], in test [7] and in test [8] was inactive.
For the compound `COc1ccc(CNC2CCN(C)CC2)cc1-c1ccc(S(=O)(=O)NCc2ccccc2)s1`, the growth inhibition in test [1] and in test [4] was 101% (active) throughout. Besides, the inhibition in test [2] was 62% (active); in test [3], 0%. Also, the outcome in test [5], in test [6], in test [7] and in test [8] was inactive.
As for `CN1CCC(C(=O)Nc2ccc(-c3cccc(-c4nc5ccc(F)cc5[nH]4)c3)cc2)CC1`, the growth inhibition in test [1] is 5%; in test [4], 101% (active). The inhibition in test [2] was 19%; in test [3], 5%. In addition, the outcome in test [5], in test [6], in test [7] and in test [8] was inactive.
Turning to `O=C(Nc1ccc(-c2cccc(-c3nc4ccc(F)cc4[nH]3)c2)cc1)Nc1ccc(F)c(F)c1F`, the growth inhibition is 98% (active) in test [1] and 100% (active) in test [4]. In addition, the inhibition in test [2] is 70% (active); in test [3], 3%. In addition, the outcome in test [5], in test [6], in test [7] and in test [8] was inactive.
As to `COc1ccc(NC(=O)c2ccc3cc4ccccc4cc3c2)cc1N1CCN(C)CC1`, the results for the growth inhibition in test [1] and in test [4] were 29% and 86% (active), respectively. Moreover, the figures for the inhibition in test [2] and in test [3] were 38% and 1%, respectively. Besides, the result in test [5], in test [6], in test [7] and in test [8] was inactive.
For `CSc1sc(NC(=O)Nc2cccc(C(F)(F)F)c2)cc1C#N`, the growth inhibition was 46% in test [1] and 99% (active) in test [4]. The results for the inhibition in test [2] and in test [3] were 27% and -1%, respectively. Moreover, the result in test [5], in test [6], in test [7] and in test [8] was inactive.
For the compound `O=C(N[C@@H](CC1CCCCC1)C(=O)NC1CCCc2ccccc21)c1ccc(O)c(-c2cccc(C(F)(F)F)c2)c1` (stereo not given in full), the growth inhibition is 99% (active) in test [1] and 100% (active) in test [4]. Further, the figures for the inhibition in test [2] and in test [3] were -4% and 5%, respectively. Further, the outcome in test [5], in test [6], in test [7] and in test [8] was inactive.
In the case of `Oc1ccccc1CCNCC1CCc2ccccc2C1` (stereo not given), the growth inhibition in test [1] and in test [4] was 98% (active) each time. In addition, the inhibition in test [2] was 37%; in test [3] it was 0%. The outcome in test [5], in test [6], in test [7] and in test [8] was inactive.

Source of the values: PubChem BioAssay.
